Here are results for 14 compounds from PubChem BioAssay (NCI).

About 83,000 compounds went through this panel and 20% of them were active in at least one assay; those are over-represented in the sample as a whole.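 Compound tested at a single concentration for 48 hours in 96-well plates; a percent growth value below 10 was scored as active.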 Values without a mark were called inactive. Activity calls are given as the source filed them.

What all share (assay): NCI-60 one-dose screen, 48 h (100 = growth as untreated, 0 = no growth, -100 = all killed)
Holding throughout (conditions): 10 µM unless noted

For experiment [1], the system named is HCT-15 colon.
Experiment [2] relates to HT29 colon.
Experiment [3] relates to SNB-75 CNS.
Experiment [4] has as its system SNB-19 CNS.
The subject of experiment [5] is U251 CNS.
The test system of experiment [6] is PC-3 prostate.
Experiment [7] deals with SK-MEL-5 melanoma.
For experiment [8], the system named is UACC-62 melanoma.
The test system of experiment [9] is LOX IMVI melanoma.
The test system of experiment [10] is SK-MEL-28 melanoma.
Experiment [11] has as its system SK-MEL-2 melanoma.
Experiment [12] has as its system EKVX NSCLC.
Experiment [13] relates to SN12C renal.
In experiment [14] the test system is UO-31 renal.
Experiment [15] relates to TK-10 renal.
The test system of experiment [16] is ACHN renal.
The test system of experiment [17] is CAKI-1 renal.
The test system of experiment [18] is A498 renal.
For experiment [19], the system named is CCRF-CEM leukemia.
Experiment [20] deals with MOLT-4 leukemia.

Turning to `CCOC(=O)C(CCN(C)C)c1ccccc1` (stereo not given), the growth in [1] is 105%; in [2], 92.1%; in experiment [3], 81.1%; in experiment [4] it was 105%; in experiment [5] it was 103%; in [6], 86.6%. Besides, the growth in [7] is 103%; in [8], 102%; in [9], 98.3%; in experiment [10], 97.8%; in experiment [11], 101%; in experiment [12] it was 101%. Moreover, the growth in experiment [13] is 99.5%; in [14] it was 90.9%; in [15], 95%; in experiment [16], 104%; in experiment [17], 94.5%; in experiment [18], 107%. Further, the growth is 93.2% in experiment [19] and 116% in [20].
As to `CC12OC(CC(O)C1O)n1c3ccccc3c3c4c(c5c6ccccc6n2c5c31)C(=O)N(CCN1CCCC1)C4=O` (stereo not given), the growth in [1] was 10.5%; in [2], 5.08% (active); in [3] it was 10.2%; in experiment [4] it was 13.4%; in experiment [5], 11.8%; in [6], 20.8%. Besides, the growth is 28.9% in experiment [7]; 19.3% in experiment [8]; -2.77% (active) in [9]; 63% in [10]; 31.9% in experiment [11]; 38.4% in experiment [12]. Also, the growth in [13] is 14.9%; in [14] it was 19.5%; in [15], 21.2%; in experiment [16] it was -38.1% (active); in [17], 15.4%; in experiment [18], 17.8%. The growth in experiment [19] is 20.3%; in [20], -3.23% (active).
For the compound `c1cc(OCCCCCOc2cccc(-c3nc4ccccc4[nH]3)c2)cc(-c2nc3ccccc3[nH]2)c1`, the growth was 12.3% in [1]; 5.53% (active) in experiment [2]; 31.4% in experiment [3]; 22.3% in experiment [4]; 6.76% (active) in experiment [5]; -13.1% (active) in experiment [6]. The growth in experiment [7] was -81.5% (active); in [8] it was 8.55% (active); in [9], -27.8% (active); in [10], 18.7%; in [11] it was 9.28% (active); in experiment [12], 2.5% (active). Further, the growth in [13] was 26.4%; in [14] it was 3.69% (active); in experiment [15], 25.7%; in [16], 6.47% (active); in [17], 36.4%; in [18] it was 9.68% (active). The growth in [19] is -18.9% (active); in experiment [20] it was -13.5% (active).
As for `COc1ccc(C/C(C)=C(\c2ccc(Cl)cc2)c2ccc(OCCCN(C)C)cc2)cc1`, the growth in experiment [1] was 27.3%; in experiment [2], 13.6%; in [3] it was 72.4%; in experiment [4], 86.7%; in [5] it was 46.4%; in experiment [6], 68.7%. For the same compound, the growth is 78.3% in [7]; 94.5% in [8]; 73.1% in experiment [9]; 80.8% in experiment [10]; 111% in experiment [11]; 94.1% in [12]. Besides, the growth was 78.8% in experiment [13]; 62.4% in [14]; 86.7% in experiment [15]; 90% in [16]; 87.3% in experiment [17]; 114% in [18]. The growth was 56.9% in experiment [19] and 40.9% in experiment [20].
`CCOC(=O)NC(=S)n1oc(=O)c2ccccc21`: the growth in experiment [1] is 103%; in experiment [2] it was 105%; in [3] it was 94.7%; in experiment [4], 104%; in experiment [5], 98.6%; in experiment [6] it was 98.3%. Besides, the growth in [7] was 108%; in experiment [8] it was 93.3%; in experiment [9] it was 96.8%; in experiment [10] it was 103%; in experiment [11], 110%; in experiment [12], 101%. The growth was 102% in [13]; 82.2% in experiment [14]; 109% in experiment [15]; 101% in experiment [16]; 90.4% in experiment [17]; 103% in [18]. Also, the values for the growth in experiment [19] and in experiment [20] were 101% and 95.9%, respectively.
On to `CS(=O)(=O)c1ccc(-c2nc3ccccc3n2CC(=O)N/N=C/c2ccccc2)cc1`, for which the growth was 100% in experiment [1]; 88.5% in experiment [2]; 96.5% in experiment [3]; 107% in experiment [4]; 109% in [5]; 96.9% in experiment [6]. Moreover, the growth was 100% in experiment [7]; 94.4% in [8]; 107% in [9]; 103% in [10]; 99.7% in [11]; 92.9% in experiment [12]. Also, the growth was 108% in [13]; 76.3% in experiment [14]; 103% in experiment [15]; 101% in experiment [16]; 89.4% in [17]; 111% in [18]. In addition, the values for the growth in experiment [19] and in experiment [20] were 104% and 117%, respectively.
Take `O=C(NCCCCO)c1cncnc1Nc1ccc2c(ccn2Cc2cccc(F)c2)c1`: the growth was 85.1% in experiment [1]; 99.9% in [2]; 85% in experiment [3]; 85.1% in [4]; 94.7% in experiment [5]; 86% in experiment [6]. Besides, the growth is 95.2% in experiment [7]; 80.4% in experiment [8]; 93.7% in [9]; 100% in experiment [10]; 106% in experiment [11]; 85.1% in [12]. Further, the growth in [13] was 87.7%; in [14] it was 67%; in [15], 98.7%; in experiment [16], 86.3%; in experiment [17], 79.8%; in [18] it was 69.5%. The growth in experiment [19] is 103%; in experiment [20], 88.3%.
With `O=CN1N=C(c2cccc(Nc3ccnc4cc(Cl)ccc34)c2)CC1c1ccc(Cl)cc1` (stereo not given), the growth in experiment [1] is 29.5%; in [2], -24.8% (active); in experiment [3], -17.4% (active); in experiment [4], 49%; in experiment [5], 18.9%; in experiment [6], 23.1%. For the same compound, the growth in experiment [7] was 12.7%; in experiment [8], 32.4%; in experiment [9], 24.2%; in experiment [10], 52.7%; in experiment [11], 9.56% (active); in experiment [12], 49.1%. For the same compound, the growth in experiment [13] was 34.1%; in [14], 22.7%; in [15], 45%; in [16] it was 45.5%; in [17], 18.8%; in experiment [18], 11.4%. For the same compound, the results for the growth in experiment [19] and in experiment [20] were 12.2% and 13.7%, respectively.
With `Cc1[nH]c(C(=O)Nc2ccccc2OC2CCN(CCN3CCOCC3)CC2)c(Cl)c1Cl`, the growth in experiment [1] is 83.6%; in [2], 73.7%; in [3] it was 76.1%; in experiment [4], 107%; in experiment [5], 93.3%; in experiment [6], 78.3%. For the same compound, the growth is 87.9% in experiment [7]; 108% in experiment [8]; 86.3% in [9]; 104% in experiment [10]; 101% in experiment [11]; 86% in [12]. The growth in experiment [13] was 97.7%; in experiment [14], 51.9%; in experiment [15], 69.7%; in experiment [16] it was 94.7%; in experiment [17], 84%; in experiment [18], 71.6%. The growth in experiment [19] is 89.4%; in experiment [20], 72.6%.
In the case of `CCC(C)(C)c1ccc(Nc2ccc(Nc3ccc(C(C)(C)CC)cc3)cc2)cc1`, the growth was 91.2% in [1]; 67% in experiment [2]; 93% in [3]; 95.9% in experiment [4]; 90.7% in experiment [5]; 65.8% in experiment [6]. In addition, the growth in experiment [7] was 99.2%; in [8], 83.2%; in experiment [9], 89.9%; in experiment [10], 105%; in experiment [11], 95.9%; in experiment [12], 98.6%. Also, the growth in experiment [13] was 96.7%; in experiment [14], 62.5%; in [15] it was 103%; in [16] it was 97%; in [17], 71%; in experiment [18], 121%. The growth in [19] was 87.9%; in experiment [20], 76%.
In the case of `C/C=C1/CN(CCCCC)CC[C@H]1C(=O)c1cc2ccccc2[nH]1`, the growth in experiment [1] was 87%; in experiment [2] it was 75.7%; in [3], 76.4%; in [4], 96.7%; in experiment [5] it was 98.1%; in experiment [6], 85.8%. The growth is 87.9% in experiment [7]; 95% in experiment [8]; 90.1% in [9]; 111% in [10]; 118% in experiment [11]; 94.1% in experiment [12]. In addition, the growth in [13] is 86.1%; in experiment [14], 50.7%; in experiment [15], 120%; in experiment [16], 96.1%; in experiment [17], 87.6%; in experiment [18], 88.9%. Besides, the growth is 96.8% in experiment [19] and 86.1% in [20].
On to `Ic1ccc(Nc2nc3nonc3nc2Nc2ccc(I)cc2)cc1`, for which the growth in experiment [1] was -11.5% (active); in experiment [2], 0.391% (active); in [3] it was 24.7%; in experiment [4], 22.4%; in [5] it was 6.94% (active); in experiment [6], 4.36% (active). The growth was -81.2% (active) in [7]; -28.2% (active) in experiment [8]; -3.56% (active) in [9]; 12.2% in experiment [10]; -55.2% (active) in experiment [11]; 4.77% (active) in experiment [12]. Moreover, the growth in experiment [13] was 7.43% (active); in experiment [14] it was -0.338% (active); in [15], 2.2% (active); in [16], 4.88% (active); in experiment [17], 7.67% (active); in experiment [18] it was -22% (active). Also, the growth was -1.76% (active) in experiment [19] and -29% (active) in experiment [20].
In the case of `Cc1nc([P+](c2ccccc2)(c2ccccc2)c2ccccc2)c(N2CCCCC2)o1`, the growth in [1] is 103%; in experiment [2], 14.1%; in [3], 37.9%; in [4], 18.7%; in experiment [5], 16.6%; in experiment [6], 15.3%. For the same compound, the growth in experiment [7] is -32.3% (active); in [8] it was 25.3%; in experiment [9], 24.5%; in [10] it was 34.3%; in [11] it was 41.2%; in [12], 63.4%. The growth in [13] is 35%; in [14], 97%; in [15], 53.6%; in [16] it was 87.6%; in experiment [17] it was 78%; in experiment [18], 34.6%. The results for the growth in experiment [19] and in [20] were 21.2% and 28.8%, respectively.
Take `COc1cc(C=C2C(=O)NC(=S)NC2=O)cc(CN2CCCC2)c1O`: the growth in experiment [1] is 105%; in experiment [2], 109%; in [3], 95.4%; in experiment [4], 105%; in [5], 96.2%; in [6], 102%. Moreover, the growth is 111% in [7]; 99.7% in experiment [8]; 97.6% in [9]; 115% in experiment [10]; 110% in [11]; 101% in experiment [12]. The growth in experiment [13] is 104%; in experiment [14], 87%; in experiment [15], 109%; in experiment [16] it was 111%; in experiment [17] it was 90.5%; in experiment [18], 101%. In addition, the figures for the growth in [19] and in [20] were 107% and 110%, respectively.
